# Assay outcomes from PubChem.
# Mtb hypoxia inh – reduces hypoxia-regulated biosensor signal in M. tuberculosis | M. tuberculosis hypoxia-regulated fluorescent reporter, fluorescence | fluorescence inhibition, % (concentration not given with the values) | hit rate 0.1% among 300,000 | AID 1159583; in the data active = fluorescence inhibition mostly above about 23%, no sharp cut-off; inactive = mostly below about 17%
# 3CLpro inhibitor – SARS-CoV 3CLpro protease inhibition; P0C6X7; recombinant SARS-CoV 3CLpro, quenched FRET peptide cleavage; inhibition, % at 6 µM; hit rate 0.14% among 290,000; AID 1706; in the data active = inhibition above about 12%
# PrPC TRFRET – inhibitors of human cell surface prion protein PrPC. hit rate 0.43% among 370,000. P04156. inhibition, % at 13.8 µM. AID 720596. TR-FRET read-out; in the data active = inhibition above about 24%
# PrP UTR inh – suppresses PrP 5' UTR mRNA reporter expression. cell-based PrP 5' UTR mRNA reporter, plate reader. inhibition, % (no concentration beside the values). hit rate 0.35% among 340,000; in the data active = inhibition above about 52%
# BJeLR viability – kills HRASV12-expressing BJeLR cells. BJeLR (HRASV12) viability, CellTiter-Glo ATP luminescence, 48 h. hit rate 0.17% among 300,000. inhibition, % (no concentration beside the values); in the data active = inhibition above about 50%; inconclusive = no clear call, values can overlap the other calls
# RecA splice inh – Mtb RecA intein splicing inhibition; cell-free RecA intein splicing, fluorescence; inhibition, % (no concentration beside the values); hit rate 0.75% among 290,000; AID 2221; in the data active = inhibition above about 30%; inconclusive = no clear call, values can overlap the other calls
# Target sequence (P9WHJ3 whole entry, looked up, canonical isoform): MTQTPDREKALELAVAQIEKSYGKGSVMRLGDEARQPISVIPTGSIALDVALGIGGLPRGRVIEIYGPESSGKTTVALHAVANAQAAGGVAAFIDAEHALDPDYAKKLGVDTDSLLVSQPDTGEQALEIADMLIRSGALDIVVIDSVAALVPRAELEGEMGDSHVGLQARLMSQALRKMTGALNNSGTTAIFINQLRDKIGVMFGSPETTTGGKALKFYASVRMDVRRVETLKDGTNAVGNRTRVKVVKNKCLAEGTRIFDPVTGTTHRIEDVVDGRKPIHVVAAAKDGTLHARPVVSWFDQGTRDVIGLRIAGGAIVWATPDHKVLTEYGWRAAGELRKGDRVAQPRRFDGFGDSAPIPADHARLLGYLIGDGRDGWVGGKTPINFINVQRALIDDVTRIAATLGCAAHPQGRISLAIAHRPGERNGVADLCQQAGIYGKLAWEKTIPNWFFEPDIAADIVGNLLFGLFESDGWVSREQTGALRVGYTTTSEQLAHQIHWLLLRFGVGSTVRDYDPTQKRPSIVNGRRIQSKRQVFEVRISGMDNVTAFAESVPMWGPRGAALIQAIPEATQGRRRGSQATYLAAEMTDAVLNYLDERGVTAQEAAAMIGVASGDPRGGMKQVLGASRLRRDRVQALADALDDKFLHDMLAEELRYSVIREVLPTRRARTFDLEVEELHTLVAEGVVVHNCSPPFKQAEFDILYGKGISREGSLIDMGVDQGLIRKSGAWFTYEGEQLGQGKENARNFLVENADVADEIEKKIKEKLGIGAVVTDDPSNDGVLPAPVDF
# PrP UTR cherry – prion 5' UTR mRNA inhibition, cherry-pick retest; cell-based prion protein 5' UTR reporter, plate reader; AID 504592; shares compounds with PrP UTR inh; inhibition, % at 2.5 µM; hit rate 48% among 1,100; in the data active = inhibition above about 54%; inconclusive = no clear call, values can overlap the other calls
# Numbers stand for hits; i = inactive; ? = inconclusive; nt = not tested or not shown; ! = not active in a repeat. This is a sample that favours compounds with a hit; in the whole collection about 1.4% have one here.
SMILES,Mtb hypoxia inh,3CLpro inhibitor,PrPC TRFRET,PrP UTR inh,BJeLR viability,RecA splice inh,PrP UTR cherry
COc1cc(/C=C2\CC/C(=C\c3cc(OC)c(OC)c(OC)c3)C2=O)cc(OC)c1OC,nt,i,i,i,i,i,nt
CC1CN(C(C)CO)C(=O)Cc2cc(NC(=O)NC3CCCCC3)ccc2OC1CN(C)S(=O)(=O)c1ccccc1 (stereo not given),i,nt,nt,nt,nt,nt,nt
Oc1ccc2c3c1O[C@H]1[C@@H](O)CC[C@@]4(O)[C@@H](C2)N(CC2CCC2)CC[C@]314,nt,nt,i,63!,i,i,i
CCN1CCN(Cc2ccc(NC(=O)c3ccc(C)c(NC(=O)c4cncc(-c5cccs5)c4)c3)cc2C(F)(F)F)CC1,i,nt,nt,61,nt,nt,86
CCN1C(=NN)c2cccc3cccc1c23,i,nt,nt,nt,nt,nt,nt
Cc1ccc(CN2CCN(N=Cc3ccc(Cl)c([N+](=O)[O-])c3)CC2)cc1,i,nt,nt,nt,nt,nt,nt
O=C(CSc1nc2ccccc2c(=O)n1-c1ccccc1)N1CCc2ccccc2C1,i,i,i,i,i,i,nt
O=C(CNCc1ccco1)Nc1ccc(N2CCCCCC2)cc1,i,i,i,83,i,i,i
Cc1ccccc1C(=O)N1CCC(C(=O)Nc2nccs2)CC1,i,i,i,88,i,i,i
c1nc(CCO[C@H]2CCCCO2)cc2cc3c(cc12)OCO3,nt,nt,i,63,nt,nt,i
C(=N\Nc1nc2ccccc2[nH]1)/c1ccccn1,nt,i,i,52,54,i,?
O=C(NN=Cc1cccc(OC(=O)c2ccc3c(c2)OCO3)c1)c1cncc(Br)c1,i,nt,nt,nt,nt,nt,nt
CCCc1c(C(=O)NN=Cc2sccc2C)nnn1-c1nonc1N,i,nt,nt,nt,nt,nt,nt
O=C(NCCN1CCCC1)c1ccccc1Cl,i,i,i,i,i,i,nt
CCC(=O)Oc1ccc(C(CC)C(CC)c2ccc(OC(=O)CC)cc2)cc1 (stereo not given),nt,i,i,58,i,i,i
CC(C)(C)c1csc(NC(=O)c2ccncc2)n1,i,i,i,i,i,i,nt
COC(=O)COc1ccc(C=NNS(=O)(=O)c2ccccc2)cc1,i,nt,nt,nt,nt,nt,nt
COc1ccc(C(=O)Nc2ccc3c(c2)C(=O)c2ccccc2C3=O)cc1OC,i,i,i,i,i,i,nt
Cc1cc2nc(/C=C/c3cccnc3)[nH]c2cc1C,i,i,i,66,53,i,84
CC(=NNS(=O)(=O)c1cccc([N+](=O)[O-])c1)c1ccc2c(c1)OCO2,i,nt,nt,nt,nt,nt,nt
O=C(N/N=C/c1ccccc1)c1[nH]c2ccc(Br)cc2c1-c1ccccc1,nt,i,i,59,i,i,88
CC(CC(C)C)=NOc1nc(C)cc(C)n1,i,nt,nt,nt,nt,nt,nt
COC(=O)C1=C(c2ccc(C(C)=O)cc2)CC2CCC1N2C(=O)NC1CCCCC1 (stereo not given),i,nt,nt,nt,nt,nt,nt
Cc1ccc(C(=O)N2C3C=CC(C3)C2(C(F)(F)F)C(F)(F)F)cc1 (stereo not given),i,i,i,86,i,i,i
COCCn1c(C)cc(C(=O)CSc2nnc(C)s2)c1C,nt,i,i,57,i,i,72
SMILES,Mtb hypoxia inh,3CLpro inhibitor,PrPC TRFRET,PrP UTR inh,BJeLR viability,RecA splice inh,PrP UTR cherry
O=C1CCCCC1Sc1nnc(-c2ccc3c(c2)OCO3)o1 (stereo not given),i,i,i,55,i,i,?
Oc1ccc(/C=C/c2ccc3ccccc3n2)cc1,i,i,i,57,i,i,?
CCOc1cc(/C=C/C(=O)c2ccc3c(c2)OCCO3)ccc1OCC(=O)N(C)C,i,i,i,60,i,i,i
COCCn1c(C)cc(C(=O)COC(=O)c2cccc(O)c2)c1C,i,i,i,83,i,i,79
Cc1nn(-c2ccccc2)c(C)c1/C=N/NC(=O)c1cc(-c2ccc(Br)s2)[nH]n1,nt,i,i,i,i,i,nt
O=C(NCc1cccnc1)c1ccccc1Br,i,i,i,77,i,i,i
NC(=O)C1(NC(=O)C2CC3(CC(c4cccc(NC(=O)c5cc([N+](=O)[O-])cc([N+](=O)[O-])c5)c4)=NO3)CN2C(=O)c2ccccc2)CC1 (stereo not given),i,nt,nt,nt,nt,nt,nt
CC(C)(C)c1[nH]nc2c1C(c1ccccc1OC(=O)N1CCOCC1)C(C#N)=C(N)O2 (stereo not given),i,i,i,i,i,nt,nt
[N-]=[N+]=NCCC=CC1NS(=O)(=O)OCC1O (stereo not given),i,nt,nt,nt,nt,nt,nt
CCc1ccc2nc(Nc3nc(COC)cc(=O)[nH]3)nc(C)c2c1,i,i,i,i,i,i,nt
Cc1ccc2c(c1)C1C(CO2)C(c2ccccc2)[C@]2(C)C(=O)Nc3cc(F)ccc3C(=O)N12 (stereo not given in full),i,nt,nt,nt,nt,nt,nt
O=[N+]([O-])c1ccc(O)c2cccnc12,i,i,i,i,i,nt,nt
O=C1c2ccccc2C(=O)C1c1ccnc2ccccc12,i,i,i,58,i,i,i
COC(=O)C1=C(C(=O)OC)C2Nc3ccccc3[C@@]23CC(C(=O)OC)N(C(=O)COCc2ccccc2)C3=N1 (stereo not given in full),i,nt,nt,nt,nt,nt,nt
CCc1nnc(NC(=O)C2CCCN2S(=O)(=O)c2ccc3c(c2)OCCO3)s1 (stereo not given),i,nt,nt,nt,nt,nt,nt
Clc1ccccc1/C=C/c1nc(-c2ccccn2)no1,nt,i,i,55,i,i,61
Cc1ccc(C(=O)c2cc([N+](=O)[O-])ccc2N2CCOCC2)c(C)c1,nt,i,i,75,i,i,86
COCCn1c(C)cc(C(=O)CSc2nnnn2C2CCCC2)c1C,i,nt,i,64,nt,nt,57
CN(C)c1ccc(/C=C/c2ccc3ccccc3n2)cc1,i,i,nt,84,71,i,?
C(=C\c1ccc2ccccc2n1)/c1ccccc1,i,i,i,58,i,i,i
COc1ccc(S(=O)(=O)N(C)CC2Oc3ccc(NS(=O)(=O)c4cccs4)cc3C(=O)N(C(C)CO)CC2C)cc1 (stereo not given),i,nt,nt,nt,nt,nt,nt
COc1ccc(-n2c(Cc3cc(=O)[nH]c(=O)[nH]3)nnc2SCC(=O)NC2CCCC2)cc1,nt,i,i,61,i,i,i
Cc1ccc(C(=O)N/N=C/c2ccc([N+](=O)[O-])s2)cc1,nt,i,i,74.6,i,i,77.1
Cc1nn(-c2ccccc2)c(C)c1/C=N/NC(=O)c1cc(-c2cccs2)[nH]n1,nt,i,i,67.5,i,i,78.3
Cc1cc(=O)oc(C)c1C(=O)N1CCN(C(c2ccccc2)c2ccccc2)CC1,i,i,i,72,i,i,i
SMILES,Mtb hypoxia inh,3CLpro inhibitor,PrPC TRFRET,PrP UTR inh,BJeLR viability,RecA splice inh,PrP UTR cherry
Cc1ccc(/C=C2\C(=O)NC(=S)N(c3ccc(F)cc3)C2=O)o1,i,i,i,i,i,i,nt
CC(C)C(=O)N1CCN(c2ccc(NC(=O)c3ccc([N+](=O)[O-])o3)cc2)CC1,nt,i,i,i,i,i,nt
O=C(NN=Cc1cc2ccccc2nc1Cl)[C@H]1C[C@@H]1c1ccccc1,i,nt,nt,nt,nt,nt,nt
CC(C(=O)CC(=O)OC(C)(C)C)C(O)c1c(F)cccc1Cl (stereo not given),i,nt,nt,nt,nt,nt,nt
Cc1c2c(=O)n(-c3nc4ccccc4s3)nc-2cc(O)n1Cc1ccccc1,i,i,nt,65,nt,nt,i
CCOc1ccccc1C=NNc1cnn(Cc2ccccc2)c(=O)c1Cl,i,nt,nt,nt,nt,nt,nt
CC(C)(C)OC(=O)C(Cc1ccccc1)NC(=O)c1nc[nH]c1C(=O)NC(CCCCN)C(=O)OC(C)(C)C (stereo not given),i,nt,nt,nt,nt,nt,nt
O=C(CN1C(=O)c2ccccc2S1(=O)=O)c1ccc(Cl)cc1Cl,nt,i,i,79,i,i,82
